Measurements as given in PubChem BioAssay (NCI).
The panel holds about 83,000 compounds, 20% with a hit somewhere; the sample as a whole holds those more often.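 For each line, cells grew in 96-well plates with the test compound present at a single concentration for 48 hours.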 The source made the active and inactive calls.

System: BT-549 breast
Experiment: NCI-60 one-dose screen, 48 h (100 = growth as untreated, 0 = no growth, -100 = all killed)
Settings: 10 µM unless noted
Procedure: Growth inhibition of the BT-549 human tumor cell line is measured as a screen for anti-cancer activity. Cells are grown in 96 well plates and exposed to the test compound for 48 hours. Compounds are tested at a single concentration, which is 10^-5 M for most compounds. The reported endpoint is percent growth (GI% or GIPRCNT), where numbers from 0 - 100% represent growth inhibition, and numbers from -100% - 0 represent cell death. For example, a value of 40 represents 60% growth inhibition. A value of 0 means no net growth occurred over the course of the experiment. A value of -40 indicates 40% of cells at the beginning of the experiment died by the end of the experiment. A value of -100 means all cells are dead at the end of the experiment.
NCI-60 Human Tumor Cell Lines Screen was performed using the standard one-dose NCI protocol, which is described in more detail at https://dtp.cancer.gov/discovery_development/nci-60/default.htm.
Compounds with GIPRCNT values below 10 were considered active. Activity score was based on GIPRCNT using the following formula: […]
Score is 0 for GIPRCNT values of 100 or above, 50 for GIPRCNT values of 0, and 100 for GIPRCNT values of -100.

Structure (SMILES)	growth
CCn1cc(C(=O)O)c(=O)c2cc(F)c(N3CCN(CC(=O)Nc4ccc(/C(C)=N/OC)cc4)CC3)cc21	92.5% (inactive)
O=C(NCc1ccccc1)c1ccc2c(c1)NC(=O)[C@@H]1CCCN21	110% (inactive)
CCCCOc1nc2ccc(C)cc2cc1/C=C/C(=O)/C=C/c1ccc2c(c1)OCO2	75.9% (inactive)
COc1cc(C(C)c2ccc3c(ccn3C)c2)cc(OC)c1OC (stereo not given)	12.7% (inactive)
c1ccc(-c2n(Cc3ccc4ccccc4n3)cc[n+]2Cc2ccc3ccccc3n2)cc1	28% (inactive)
COc1cc(/C=C/C(=O)c2ccc(NC(=O)CSc3nnc(-c4cc(OC)c(OC)c(OC)c4)n3-c3ccccc3)cc2)cc(OC)c1OC	-19.6% (active)
CN1CC=C(c2cc(NC(=O)Nc3ccc(Oc4ccnc(NC(=O)C5CC5)c4)c(F)c3)cc(C(F)(F)F)c2)CC1	-11.2% (active)
O=C(O)c1cn(C2CC2)c2cc(N3CCN(C(=O)CSc4nnc(-c5ccc(Cl)cc5)n4-c4ccccc4)CC3)c(F)cc2c1=O	99.1% (inactive)
O=C1NCc2ccc3c(-c4cccc(Cl)c4)c[nH]c3c21	58.5% (inactive)
Cc1ccc(C(=O)O)o1	97.9% (inactive)
N#CC(C#N)=C1NC(c2ccccc2)=C(c2ccccc2)C(c2ccccc2Cl)=C1C#N	86.2% (inactive)
O=c1[nH]c2ccccc2cc1-c1nc2ccc(Cl)cc2[nH]1	43% (inactive)
CC(=O)c1c(OCC#N)ccc2c(C)cc(=O)oc12	118% (inactive)
O=C1CC23OC(C(O)c4ccccc4N12)C1C(c2ccccc2)=NOC13 (stereo not given)	24.6% (inactive)
CCCS(=O)(=O)Nc1ccc(F)c(C(=O)c2c[nH]c3ncc(-c4ccc(OCCCC5CCCCN5)nc4)cc23)c1F (stereo not given)	57.5% (inactive)
O=C(/C(=C\c1c(-c2ccccc2)[nH]c2ccccc12)S(=O)(=O)c1ccccc1)c1ccccc1	47.7% (inactive)
Oc1ccc(CNNc2ccnc3c(O)cccc23)c2cccnc12	37.1% (inactive)
C=C(C)[C@@H]1CC[C@]2(C(=O)OCCOCCOCC[P+](c3ccccc3)(c3ccccc3)c3ccccc3)CC[C@]3(C)[C@H](CC[C@@H]4[C@@]5(C)CC[C@H](C)C(C)(C)[C@@H]5CC[C@]43C)[C@@H]12	-93% (active)
COc1cc(C2=NN(C=O)C(c3cccc(Nc4ccnc5cc(C(F)(F)F)ccc45)c3)C2)cc(OC)c1OC (stereo not given)	56.1% (inactive)
C=C1C(=O)O[C@H]2[C@H]1CC/C(COC(=O)CCCCCCCC(=O)OC/C1=C/CC[C@@]3(C)O[C@H]3[C@H]3OC(=O)C(=C)[C@@H]3CC1)=C\CC[C@@]1(C)O[C@@H]21	25.2% (inactive)

Structure (SMILES)	growth
OCCNc1nc(NCCO)nc(Nc2ccc(C3=NN(c4cc(Cl)cc(Cl)c4)C(c4ccc(Cl)cc4)C3)cc2)n1 (stereo not given)	52.1% (inactive)
COCCOC(=O)COc1ccc(OC)cc1	103% (inactive)
O=C(Nc1cc(Br)ccn1)c1cc2cc(Nc3nc(-c4ccccc4)nc4ccccc34)ccc2oc1=O	103% (inactive)
COc1cc(-c2csc(NC(=O)Nc3cc(Cl)cc(Cl)c3)n2)cc(OC)c1OC	11.5% (inactive)
COc1cc(C2=NN(C(C)=O)C(c3cccc(Nc4ccnc5cc(C(F)(F)F)ccc45)c3)C2)cc(OC)c1OC (stereo not given)	46.2% (inactive)
CCc1n(Cc2ccc3ccccc3c2)c2ccccc2[n+]1Cc1ccc2ccccc2c1	58.7% (inactive)
O=C(O)c1ccc(-n2cc(/C=N/Nc3ccc(Cl)cc3Cl)c(-c3ccccc3)n2)cc1	79.3% (inactive)
CCCCn1c(=O)c(/C=C/C(=O)/C=C/c2ccc(OC)cc2)cc2cc(Cl)ccc21	89.4% (inactive)
COc1ccc(-c2nnc(N3CCN(C(=O)CN4CCN(c5ccc(OC)cc5)CC4)CC3)nc2-c2ccc(OC)cc2)cc1	-81.8% (active)
COc1ccc2oc(=O)cc(-c3c(C#N)c(N)n4nc(N)c(C#N)c4c3C#N)c2c1	89.3% (inactive)
N#Cc1ccc(N2Cc3cc(Cl)ccc3OC3=C2C(=O)N(Cc2ccccc2)C3=O)cc1	-50.5% (active)
COc1ccc(C2C(c3ccccc3)C(=O)N2c2cc(OC)c(OC)c(OC)c2)cc1I (stereo not given)	12% (inactive)
S=C(Nc1ccc(Cl)cc1)c1ccccn1	94.5% (inactive)
NS(=O)(=O)c1ccc(-n2ncc(NC(=O)Nc3ccc(S(=O)(=O)Nc4nccs4)cc3)c2-c2ccccc2)cc1	103% (inactive)
COc1ccc(C2N(c3cc(OC)c(OC)c(OC)c3)C(=O)C2(F)F)cc1F (stereo not given)	35% (inactive)
Cc1cc(Nc2nc(SCc3ccc(C(=O)Nc4ccc(F)cc4N)cc3)nn3cccc23)n[nH]1	27% (inactive)
O=C(Nc1ccc(N=Cc2ccccc2O)cc1)NC1C=c2ccccc2=CC1 (stereo not given)	86.6% (inactive)
CCOC(=O)c1c(C)nc2c(c1N)/C(=C/c1cccs1)C(=O)N2Cc1ccccc1	73.6% (inactive)
Cc1c(C(=O)Nc2nc3ccccc3[nH]2)cnn1-c1ccccn1	111% (inactive)
Cc1c(Cl)cccc1NC(=O)c1sc2nc3c(cc2c1N)CN(Cc1ccccc1)CC3	61.9% (inactive)
